NFkB transloc pot = enhancers of NFkB p65 translocation in HUVEC – imaging, IL-1B stimulus, high-content imaging, primary screen; 94,000 tested, 0.3% active; activation, % at 2 µM; HUVEC IL-1B NFkB p65 nuclear translocation imaging;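 active = activation above 40%, about the mean plus 3 SD, also judged a hit on visual image review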;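 also: percent activation is computed from the nuclear over cytoplasmic p65 intensity ratio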
TNFa cytotox = cytotoxicity in TNFa-stimulated HUVEC, primary screen, cytotoxicity control for VCAM1 expression modulator project, imaging, Hoechst nuclei count | cell count reduction, % at 2 µM | 93,000 tested, 0.17% active | HUVEC TNFalpha-stimulated, Hoechst cell count | AID 848, 2007;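 active = cell count reduction exceeding the screen mean by over 5 SD, scaled to untreated wells per plate, cut at about 78% in these data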;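 also: cells counted after 24 h of TNF alpha exposure following the 1 h pretreatment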
Phagocytosis inh = inhibitors of macrophage phagocytosis, primary screen, imaging, J774A.1 cells, IgG beads. AID 1029, 2008. 110,000 tested, 0.07% active. J774A.1 macrophage IgG-bead phagocytosis. inhibition, % at 5 µM;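 active = inhibition above the mean of the plate negative controls plus 5 SD, cut at about 13% in these data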;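 also: phagocytic index as fraction of beads internalized from green versus red external bead signal; plate controls were DMSO negative control for no effect and cytochalasin-D positive control for full effect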
IL1B NFkB inh = inhibitors of IL-1B driven NFkB p65 nuclear import, primary screen, imaging, HUVEC, IL-1B stimulus, high-content imaging; HUVEC IL-1B NFkB p65 nuclear translocation imaging; inhibition, % at 2 µM; 94,000 tested, 0.43% active; AID 796, 2007;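 active = inhibition above about 30% together with a positive call from visual inspection of the well image, limit read from the data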;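 also: nuclear over cytoplasmic p65 intensity ratio measured by imaging; 0% = IL-1B stimulated DMSO wells and 100% = unstimulated DMSO wells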
IL1B cytotox = cytotoxicity in IL-1B stimulated HUVEC, primary screen, cytotoxicity control for IL-1B NFkB translocation project, imaging, Hoechst nuclear count, IL-1B stimulus; 94,000 tested, 0.41% active; HUVEC cell count loss; cell count reduction, % at 2 µM;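 active = cell count reduction more than 3 SD above the screen-wide mean, cut at about 70% in these data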;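 also: normalized per plate to untreated control cells as the no-loss baseline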
The depositor's hits bear a star; ? = inconclusive; / = no result given. An excerpt weighted towards active compounds, which were near 0.93% of everything screened.

SMILES	NFkB transloc pot	TNFa cytotox	Phagocytosis inh	IL1B NFkB inh	IL1B cytotox
O=C(NC1CCCC1)C1C2C=CC(C2)C1C(=O)N1CCOCC1 (stereo not given)	1	-24	1	-1	83*
COc1ccccc1OCc1nc(Cc2ccc(Cl)cc2)no1	42*	7	0	-42	3
NC(=O)C1(N2CCCCC2)CCN(C2CC(=O)N(CCc3ccccc3)C2=O)CC1 (stereo not given)	-5	-6	2	5	6
COc1ccccc1N1CCN(C(=O)CCCN2C(=O)c3cccc4cccc(c34)C2=O)CC1	/	/	-12	/	/
CN(C)Cc1cnc2ccc(Cl)cn12	-97	-2	-3	97*	87*
CCCOc1ccc(/C=C/C(=O)NCc2ccccc2)cc1	/	/	0	/	/
COc1ccc(-c2[nH]c(-c3ccc(C(=O)O)cc3)nc2-c2ccccc2)cc1	-64	-7	/	64*	11
O=C(CCCc1ccccc1)NCc1ccc(F)cc1	/	/	-3	/	/
CCCCc1ccc(/C=C2\C(=O)c3ccccc3C(O)=C2C(=O)OCC)cc1	?	-8	0	-41	-20
O=C1C(Cl)=C(N2CCN(c3ccccc3[N+](=O)[O-])CC2)C(=O)c2ccccc21	/	/	-4	/	/
O=C(Cc1cccs1)NC1(C(=O)NC2CCCC2)CCCCC1	/	/	-4	/	/
Cc1ccc(S(=O)(=O)N2CCOCC2)cc1C(=O)O	/	/	0	/	/
C/C(=N\NC(=O)C(C)n1nc(C)c([N+](=O)[O-])c1C)c1ccccc1O (stereo not given)	/	/	-3	/	/
Cc1ccc(S(=O)(=O)c2c(COC(=O)c3ccccc3Cl)c(-c3ccccc3)nn2C)cc1	-2	-23	0	2	0
NC(=O)/C=C\C(=O)Nc1cccc(C(F)(F)F)c1	-94	/	-2	-30	84*
COc1ccc(S(=O)(=O)N(C)CC(=O)NC2CCCCC2)cc1Cl	1	-4	0	-1	14
CCCCCCCCC(=O)NC(NC(=S)N1CCOCC1)C(Cl)(Cl)Cl (stereo not given)	41*	3	/	-41	-37
O=C(Nc1ccc2c(c1)OCO2)C1CCN(S(=O)(=O)Cc2ccccc2)CC1	3	-7	0	-3	7
CSc1nc(N(C)NC(=O)c2ccc(Cl)cc2)c2ccccc2n1	-34	24	-1	34*	36
Nc1nc(C(=O)N2CCOCC2)nn1S(=O)(=O)c1ccccc1	3	-5	0	-3	-10
COc1cccc(NC(=O)C(=O)N/N=C/c2cc(C)n(-c3ccc(Cl)c(Cl)c3)c2C)c1	14	-13	-1	-14	12
Cc1ccc(C2CC(c3cccs3)=NN2C(=O)CSc2nc3ccccc3o2)cc1 (stereo not given)	/	/	-12	/	/
CCCc1oc(C(=O)O)cc1CN1CCCC1	25	-12	-1	-25	0
O=S(=O)(Nc1nc(-c2sccc2Cl)cs1)c1cc(Cl)ccc1Cl	9	-4	/	-9	4
Cc1cc(N2CC(C(=O)NCc3cccs3)CC2=O)ccc1C(C)C (stereo not given)	-46	-64	1	46*	-79
SMILES	NFkB transloc pot	TNFa cytotox	Phagocytosis inh	IL1B NFkB inh	IL1B cytotox
COC(=O)c1ccsc1NC(=O)C1=COCCO1	-17	92*	0	17	33
Cc1ccc(/C=C/C(=O)NC2CCCCCCC2)o1	/	/	-1	/	/
COC(=O)C1=C(C)N(C)C(=O)NC1c1ccc(C)cc1 (stereo not given)	-1	-38	/	1	-42
O=C(NC1(C(F)(F)F)C(=O)Nc2c1c(=O)[nH]c(=O)n2Cc1ccccc1)c1ccc(Cl)cc1 (stereo not given)	-32	-32	-1	32*	-14
COc1ccc(OC)c(NC(=O)c2ccc3c(=O)n(CCc4ccccc4)c(=S)[nH]c3c2)c1	/	/	-4	/	/
CCOC(=O)Nc1oc2ccccc2c(=O)c1C	-36	-26	/	36*	-6
Cc1ccc(NC(=O)COC(=O)CCC(=O)c2cccs2)cc1S(=O)(=O)N1CCOCC1	48*	-13	0	-48	-18
O=C(c1cc2n(n1)C(C(F)(F)F)CC(c1ccco1)N2)N1CCc2ccccc2C1 (stereo not given)	-11	-15	1	11	75*
COc1cccc(C(=O)Oc2cc(-c3ccccc3)no2)c1	/	2	165*	/	/
Cn1ncc(Cl)c1C(=O)NC(=S)Nc1sc2c(c1C#N)CCCCC2	21	0	-2	-21	6
CCOC(=O)C[n+]1c(C)sc2ccc(OC)cc21	-43	7	-4	43*	-21
Cc1ccc(OCC(=O)Nc2sc3c(c2C#N)CCC3)cc1	59*	-14	0	-59	25
CCC(=O)/C=C1/Sc2ccc(OC)cc2N1CC	1	-11	/	-1	-17
O=C1CC(C2CCCO2)C(=O)N1c1cccc(Cl)c1 (stereo not given)	2	-13	2	-2	2
CC(c1ccccc1)n1cc(C(=O)NCC2CCCO2)nn1 (stereo not given)	25	0	/	-25	-18
CCc1nn2cc(C(=O)c3cc(Cl)ccc3O)cnc2c1-c1ccc(F)cc1	/	/	-10	/	/
COc1ccccc1-n1c(C)nnc1SCC(=O)NCc1ccccc1	15	-27	/	-15	-45
O=C(Nc1cc2c3c(c1)C1CCCC1CN3CC1CCCC21)c1ccccc1 (stereo not given)	-12	-13	-3	12	-22
Cc1c(C(=O)NCc2ccco2)oc2ccc(S(=O)(=O)N3CCC4(CC3)OCCO4)cc12	-32	4	/	32*	-2
CCO/C(=C/c1sc2ccc(OC)cc2[n+]1CCCS(=O)(=O)[O-])CC	-7	-21	/	7	15
O=C(OCC(=O)N1CCCC1)c1cncc(Br)c1	-98	-8	-1	98*	88*
O=C(O)C1CCCN(S(=O)(=O)c2ccc(Cl)s2)C1 (stereo not given)	?	-2	-1	-50	-27
O=C(NN1C(=O)c2ccccc2C1=O)C1C2CCCCC21 (stereo not given)	/	/	-4	/	/
CC(c1ccccc1)n1cc(C(=O)NCCN2CCOCC2)nn1 (stereo not given)	53*	11	/	-53	12
COc1ccccc1-n1c(C)nnc1SCC(=O)Nc1cccc(C(C)=O)c1	-97	3	0	96*	80*
SMILES	NFkB transloc pot	TNFa cytotox	Phagocytosis inh	IL1B NFkB inh	IL1B cytotox
CCOC(=O)c1[nH]c2cc3c(cc2c1NC(=O)CN1CCC(C)CC1)OCO3	-98	-22	/	98*	86*
CC(C(=O)Nc1ccccc1F)N1C(=O)c2ccccc2C1=O (stereo not given)	-1	-27	-1	1	-1
COc1ccc(Cl)cc1NC(=O)CC(C)c1ccccc1 (stereo not given)	-97	2	/	97*	80*
COc1ccc(Nc2cc(C)nc(N3CCOCC3)n2)cc1	106*	-29	-3	-106	-18
COc1ccc(OC)c(N(CC(=O)NC2CC2)S(=O)(=O)c2ccc(C)cc2)c1	-2	90*	2	2	-12
CCCCC[n+]1ccn(-c2nc3ccccc3nc2[N-]S(=O)(=O)c2ccc(C)cc2)c1	-98	6	/	98*	82*

Assay outcomes (PubChem)
